# Results as given in ChEMBL document CHEMBL3988442, “University of Dundee, Small-Polar-MMV Screening Library” (2021).
# For some of these results: Entries with a potency or affinity are not part of this list.
# How the values were obtained:
# Set-up in all cases: scale not given: direction of the effect not stated beside the values
# [1] = biological target: Protein translocase subunit SecA (Escherichia coli (strain K12)) (UniProt P10408); assay: Assay to Identify E. coli SecA ATPase Inhibitors; assay type: functional; conditions: 30 µM
# [2] = biological target: T1, Ubiquitin-activating enzyme e1, putative (Leishmania donovani (strain BPK282A1)) (UniProt E9BSI1); assay: Leishmania donovani Ubiquitin Activating Enzyme (LdE1); assay type: functional; conditions: 30 µM
# T1 sequence (whole entry): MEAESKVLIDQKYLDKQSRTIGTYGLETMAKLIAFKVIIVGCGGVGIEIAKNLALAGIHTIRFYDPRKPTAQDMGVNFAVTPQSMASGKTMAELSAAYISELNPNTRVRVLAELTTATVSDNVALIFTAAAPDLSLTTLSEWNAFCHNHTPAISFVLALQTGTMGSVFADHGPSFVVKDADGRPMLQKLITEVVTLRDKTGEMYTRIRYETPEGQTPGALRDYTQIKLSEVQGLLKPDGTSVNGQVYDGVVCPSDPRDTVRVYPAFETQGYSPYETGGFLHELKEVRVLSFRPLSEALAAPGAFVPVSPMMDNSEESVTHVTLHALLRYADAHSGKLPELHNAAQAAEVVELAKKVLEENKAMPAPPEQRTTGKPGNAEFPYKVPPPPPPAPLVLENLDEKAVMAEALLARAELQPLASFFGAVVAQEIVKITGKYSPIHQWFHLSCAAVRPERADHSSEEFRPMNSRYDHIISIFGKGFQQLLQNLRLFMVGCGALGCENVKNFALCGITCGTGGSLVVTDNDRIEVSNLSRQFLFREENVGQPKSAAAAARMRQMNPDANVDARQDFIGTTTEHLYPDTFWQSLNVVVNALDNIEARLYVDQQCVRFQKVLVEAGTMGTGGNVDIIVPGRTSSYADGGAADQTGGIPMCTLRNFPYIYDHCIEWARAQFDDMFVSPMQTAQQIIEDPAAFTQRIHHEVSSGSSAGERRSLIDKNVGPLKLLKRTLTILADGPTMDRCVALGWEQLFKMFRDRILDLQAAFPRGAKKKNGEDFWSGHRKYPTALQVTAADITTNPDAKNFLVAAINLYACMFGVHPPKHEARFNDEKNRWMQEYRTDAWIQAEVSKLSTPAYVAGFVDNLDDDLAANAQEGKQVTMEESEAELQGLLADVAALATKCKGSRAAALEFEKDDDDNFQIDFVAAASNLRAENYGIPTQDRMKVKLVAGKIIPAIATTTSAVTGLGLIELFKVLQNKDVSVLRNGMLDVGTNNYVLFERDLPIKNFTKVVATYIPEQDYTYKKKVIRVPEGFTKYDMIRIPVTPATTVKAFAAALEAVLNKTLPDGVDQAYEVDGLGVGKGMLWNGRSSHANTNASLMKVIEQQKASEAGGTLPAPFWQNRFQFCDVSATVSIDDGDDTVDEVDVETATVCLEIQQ
# [3] = biological target: AMP-activated protein kinase, AMPK (Homo sapiens) (UniProt P54646+O43741+P54619+Q9UGJ0+Q9Y478+Q13131+Q9UGI9); assay: AMP-dependent Kinase enzyme assay. An in vitro enzyme assay that detects ADP turnover that is directly proportional to AMPK activity. This uses naive AMPK that is activated during the assay with MK-8722; assay type: functional; conditions: 30 µM
# [4] = biological target: Sialic acid-binding Ig-like lectin 9 (Homo sapiens) (UniProt Q9Y336); assay: Hs-Siglec9 ALPHAscreen SOP 20170721; conditions: 10 µM
# Trypanosoma cruzi = assay: Trypanosoma cruzi phosphomannomutase and mannose-1-phosphate guanylyltransferase assay; assay type: functional; conditions: 10 µM
# [5] = biological target: T2, Arginase-2, mitochondrial (Homo sapiens) (UniProt P78540); assay: in vitro enzyme assay to detect the production of urea directly proportional to the activity of Arginase II; assay type: functional; conditions: 33.3 µM; further: in the data most compounds retested in dose-response had high values
# T2 sequence (whole entry): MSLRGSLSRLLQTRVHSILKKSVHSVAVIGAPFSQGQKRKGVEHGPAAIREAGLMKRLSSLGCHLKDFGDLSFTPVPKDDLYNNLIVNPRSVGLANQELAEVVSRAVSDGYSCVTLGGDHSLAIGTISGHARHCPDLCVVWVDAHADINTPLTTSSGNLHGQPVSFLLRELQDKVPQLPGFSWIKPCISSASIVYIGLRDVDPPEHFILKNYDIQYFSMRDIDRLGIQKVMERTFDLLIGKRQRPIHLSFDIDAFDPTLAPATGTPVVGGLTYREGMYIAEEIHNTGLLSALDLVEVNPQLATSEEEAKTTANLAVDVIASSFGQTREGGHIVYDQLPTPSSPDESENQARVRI
# [6] = biological target: T3, Proteasome subunit beta (Trypanosoma cruzi) (UniProt O96673); assay: Trypanosoma cruzi proteasome chymotrypsin-like activity (TcProtChymo) assay.; further: in the data most compounds retested in dose-response had high values; assay type: functional; conditions: 9.37 µM
# T3 sequence (whole entry): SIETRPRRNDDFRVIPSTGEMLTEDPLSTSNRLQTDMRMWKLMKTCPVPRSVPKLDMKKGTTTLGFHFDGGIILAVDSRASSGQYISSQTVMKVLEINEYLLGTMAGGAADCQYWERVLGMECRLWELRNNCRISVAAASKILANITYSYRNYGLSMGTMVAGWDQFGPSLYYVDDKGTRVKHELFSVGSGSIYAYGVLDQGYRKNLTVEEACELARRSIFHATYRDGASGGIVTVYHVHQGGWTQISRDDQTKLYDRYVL
# Homo sapiens = species on record: Homo sapiens; assay: To identify inhibition of the IFN signalling (Jak-Stat) pathway via expression of an eGFP reporter gene under the control of an IFN-stimulated response element (ISRE) containing MxA promoter.; assay type: functional; conditions: 30 µM
# [7] = biological target: T4, Tyrosyl-tRNA synthetase, putative (Trypanosoma cruzi (strain CL Brener)) (UniProt Q4DSP6); assay: Trypanosoma cruzi tyrosyl tRNA synthetase (TcYRS) _High Tyrosine SOP; assay type: functional; conditions: 30 µM; further: in the data most compounds retested in dose-response had high values
# T4 sequence (whole entry): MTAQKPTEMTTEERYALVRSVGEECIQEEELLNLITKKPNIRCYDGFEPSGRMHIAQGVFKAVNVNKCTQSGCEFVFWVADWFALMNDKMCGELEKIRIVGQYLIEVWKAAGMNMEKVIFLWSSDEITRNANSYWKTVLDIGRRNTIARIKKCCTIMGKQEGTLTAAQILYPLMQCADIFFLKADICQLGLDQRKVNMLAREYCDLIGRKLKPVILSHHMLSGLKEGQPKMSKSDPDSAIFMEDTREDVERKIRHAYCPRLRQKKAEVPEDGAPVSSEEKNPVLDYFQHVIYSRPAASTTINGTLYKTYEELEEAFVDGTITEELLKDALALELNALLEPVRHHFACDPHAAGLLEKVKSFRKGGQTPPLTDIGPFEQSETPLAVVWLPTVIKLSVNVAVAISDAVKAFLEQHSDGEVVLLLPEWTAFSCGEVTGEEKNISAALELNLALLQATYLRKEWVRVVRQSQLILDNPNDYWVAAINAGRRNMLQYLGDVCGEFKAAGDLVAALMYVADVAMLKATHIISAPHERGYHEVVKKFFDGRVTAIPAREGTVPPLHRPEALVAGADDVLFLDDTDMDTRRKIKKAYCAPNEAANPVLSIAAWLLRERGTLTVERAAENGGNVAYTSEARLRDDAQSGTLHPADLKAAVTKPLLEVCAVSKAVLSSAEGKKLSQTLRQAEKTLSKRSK
# [8] = biological target: T4, Tyrosyl-tRNA synthetase, putative (Trypanosoma cruzi (strain CL Brener)); assay: Trypanosoma cruzi tyrosyl tRNA synthetase (TcYRS) SOP; assay type: functional; conditions: 30 µM
# [9] = biological target: Chromo domain-containing protein 1 (Saccharomyces cerevisiae (strain ATCC 204508 / S288c) (Baker's yeast)) (UniProt P32657); assay: ScCHD-1 Enzyme Inhibition Assay; assay type: functional; conditions: 30 µM; further: in the data most compounds retested in dose-response had high values
# Sequence of Chromo domain-containing protein 1 (Saccharomyces cerevisiae (strain ATCC 204508 / S288c) (Baker's yeast)) (P32657 whole entry, the tested form may be a part): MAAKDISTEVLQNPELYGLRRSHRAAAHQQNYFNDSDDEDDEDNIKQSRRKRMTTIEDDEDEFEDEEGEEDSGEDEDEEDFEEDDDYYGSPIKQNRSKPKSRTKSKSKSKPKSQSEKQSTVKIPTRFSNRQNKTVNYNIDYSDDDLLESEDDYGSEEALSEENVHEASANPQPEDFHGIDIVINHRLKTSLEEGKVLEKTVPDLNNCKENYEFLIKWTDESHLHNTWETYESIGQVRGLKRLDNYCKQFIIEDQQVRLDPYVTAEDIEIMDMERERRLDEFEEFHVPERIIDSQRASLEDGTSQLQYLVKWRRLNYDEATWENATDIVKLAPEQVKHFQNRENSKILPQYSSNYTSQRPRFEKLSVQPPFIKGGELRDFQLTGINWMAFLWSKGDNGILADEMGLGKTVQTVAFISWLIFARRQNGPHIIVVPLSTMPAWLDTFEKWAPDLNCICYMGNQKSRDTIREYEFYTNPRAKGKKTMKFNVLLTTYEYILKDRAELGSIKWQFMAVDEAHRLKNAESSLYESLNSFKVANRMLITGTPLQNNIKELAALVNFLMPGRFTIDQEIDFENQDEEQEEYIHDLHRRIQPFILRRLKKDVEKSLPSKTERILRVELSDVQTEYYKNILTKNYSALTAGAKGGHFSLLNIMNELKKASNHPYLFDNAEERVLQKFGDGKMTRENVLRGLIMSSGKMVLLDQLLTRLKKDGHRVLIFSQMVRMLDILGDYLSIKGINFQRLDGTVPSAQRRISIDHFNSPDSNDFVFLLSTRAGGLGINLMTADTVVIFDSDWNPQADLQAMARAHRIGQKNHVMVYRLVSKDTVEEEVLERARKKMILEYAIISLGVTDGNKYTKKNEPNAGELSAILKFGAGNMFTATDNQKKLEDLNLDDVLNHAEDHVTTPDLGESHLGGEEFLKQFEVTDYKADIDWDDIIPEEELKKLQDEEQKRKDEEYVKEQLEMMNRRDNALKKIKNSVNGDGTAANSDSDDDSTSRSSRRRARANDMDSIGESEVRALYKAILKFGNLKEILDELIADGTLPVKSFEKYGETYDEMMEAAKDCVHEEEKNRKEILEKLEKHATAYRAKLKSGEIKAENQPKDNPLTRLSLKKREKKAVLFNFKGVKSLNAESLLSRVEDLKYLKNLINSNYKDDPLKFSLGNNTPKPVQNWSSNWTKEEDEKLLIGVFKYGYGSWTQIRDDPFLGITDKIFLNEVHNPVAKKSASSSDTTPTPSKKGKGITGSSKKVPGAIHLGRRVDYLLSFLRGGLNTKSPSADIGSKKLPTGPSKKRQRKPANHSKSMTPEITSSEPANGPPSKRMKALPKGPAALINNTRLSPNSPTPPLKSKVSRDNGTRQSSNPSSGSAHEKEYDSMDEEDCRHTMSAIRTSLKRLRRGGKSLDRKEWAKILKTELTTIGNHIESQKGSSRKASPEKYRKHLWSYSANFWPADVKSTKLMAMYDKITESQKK
# Sequence of Protein translocase subunit SecA (Escherichia coli (strain K12)) (P10408 whole entry): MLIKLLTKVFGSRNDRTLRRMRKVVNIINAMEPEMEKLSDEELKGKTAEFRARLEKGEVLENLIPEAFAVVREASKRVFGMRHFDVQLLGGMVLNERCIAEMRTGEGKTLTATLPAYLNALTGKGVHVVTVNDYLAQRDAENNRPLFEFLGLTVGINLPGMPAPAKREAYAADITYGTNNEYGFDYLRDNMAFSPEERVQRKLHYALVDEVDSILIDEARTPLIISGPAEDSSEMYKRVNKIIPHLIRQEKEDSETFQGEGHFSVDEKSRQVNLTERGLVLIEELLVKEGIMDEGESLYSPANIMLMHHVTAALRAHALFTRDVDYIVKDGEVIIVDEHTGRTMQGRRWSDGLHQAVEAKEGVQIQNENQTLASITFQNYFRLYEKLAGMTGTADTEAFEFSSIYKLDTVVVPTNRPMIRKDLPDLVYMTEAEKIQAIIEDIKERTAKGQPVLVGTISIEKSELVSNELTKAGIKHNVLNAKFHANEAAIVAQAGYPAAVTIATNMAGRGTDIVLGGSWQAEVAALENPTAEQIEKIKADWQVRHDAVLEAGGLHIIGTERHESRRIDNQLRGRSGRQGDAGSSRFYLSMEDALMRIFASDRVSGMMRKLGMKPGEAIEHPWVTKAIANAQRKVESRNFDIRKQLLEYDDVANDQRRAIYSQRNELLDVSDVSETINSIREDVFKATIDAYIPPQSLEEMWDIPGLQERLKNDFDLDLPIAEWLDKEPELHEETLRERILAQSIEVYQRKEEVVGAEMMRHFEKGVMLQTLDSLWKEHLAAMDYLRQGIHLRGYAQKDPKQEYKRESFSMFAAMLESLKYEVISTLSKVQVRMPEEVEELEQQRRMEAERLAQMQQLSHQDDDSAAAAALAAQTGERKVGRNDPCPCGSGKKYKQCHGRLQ
# Sequence of Sialic acid-binding Ig-like lectin 9 (Homo sapiens) (Q9Y336 whole entry): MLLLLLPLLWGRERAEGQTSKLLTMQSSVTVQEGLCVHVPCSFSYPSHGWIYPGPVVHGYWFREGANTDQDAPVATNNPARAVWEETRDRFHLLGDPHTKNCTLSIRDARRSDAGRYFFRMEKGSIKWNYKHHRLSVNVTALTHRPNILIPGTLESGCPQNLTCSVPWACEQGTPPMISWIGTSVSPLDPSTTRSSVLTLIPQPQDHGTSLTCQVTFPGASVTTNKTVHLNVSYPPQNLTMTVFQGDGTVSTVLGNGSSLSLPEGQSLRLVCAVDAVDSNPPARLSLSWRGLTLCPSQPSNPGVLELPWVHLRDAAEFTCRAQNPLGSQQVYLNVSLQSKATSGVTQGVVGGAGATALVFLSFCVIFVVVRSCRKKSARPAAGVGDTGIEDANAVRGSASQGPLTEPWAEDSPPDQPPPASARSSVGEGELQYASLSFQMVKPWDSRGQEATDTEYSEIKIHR
Compound,Percent Effect [1] [%],Percent Effect [2] [%],Percent Effect [3] [%],Percent Effect [4] [%],Percent Effect (Trypanosoma cruzi) [%],Percent Effect [5] [%],Percent Effect [6] [%],Percent Effect (Homo sapiens) [%],Percent Effect [7] [%],Percent Effect [8] [%],Percent Effect [9] [%]
O=C(CN1CCC(c2cccc(F)c2)C1)NCc1ccco1 (stereo unspecified),-1.81,21.1,4.1,-1.87,6.01,-1.53,14.4,27.6,7.35,24.4,-8.76
CS(=O)(=O)NCc1nnc2n1CCN(CC1CC1)C2,-5.86,8.11,5.91,-4.89,-0.293,-2.23,18.6,-21.1,5.41,12.8,-2.16
CCN1CCN(C(=O)c2nc(C)n(-c3ccccc3Cl)n2)CC1,-9.34,7.89,-2.25,14.9,5.7,2.16,3.81,-16.5,4.43,23.5,-7.33
COCCN1C[C@@H]2CCCO[C@@H]2[C@H](NC(=O)c2cnccn2)C1,-1.67,8,1.63,1.69,-2.32,-45.3,3.59,-4.03,5.21,-12.5,-7.48
O=C1NCCN1C1CCN(Cc2ccccn2)CC1,-1.85,0,-5.58,1.53,-2.12,1.91,8.62,0.116,3.7,2.44,-3.18
CC(NC(=O)COc1nc(C(C)(C)C)no1)c1ccco1 (stereo unspecified),-6.83,2.7,5.6,2.63,4.25,2.86,3.45,-3.88,4.76,9.76,-1.56
O=c1[nH]c2c(c(=O)n1C1CCCCC1)CCC2Nc1ccccc1Cl (stereo unspecified),-2.47,6.67,-9.22,-1.39,4.71,92.1,5.36,33.1,-9.52,-7.69,-11.3
Cc1noc(C(C)C)c1C(=O)NS(=O)(=O)c1ccc(Cl)cc1,-5.93,2.63,7.93,1.74,3.8,0,17.9,9.23,6.38,7.79,3.02
Cc1cnc(CN(C)C2CCN(CC(=O)N(C)c3nccs3)C2)o1 (stereo unspecified),2.75,17.7,3.25,-2.38,-8.4,0.76,13.2,40.8,1.48,-3.8,-6.37
O=C(NCC1CCOC1)c1cc(-c2cccc(Cl)c2)on1 (stereo unspecified),-3.92,18.2,1.45,3.45,0,4.27,16.7,14.6,5.83,14.6,-5.69
Clc1ccccc1-c1nc(CNCCn2cccn2)cs1,-1.85,-15.8,2.49,-0.874,9.02,0.383,10.9,13.7,9.31,17.1,14.2
